High-throughput results (PubChem)
Mtb MenB inh – inhibitors of Mycobacterium tuberculosis MenB enzyme. P9WNP5. MenB enzyme assay, absorbance read-out. inhibition, % (no concentration beside the values). 100,000 compounds, 0.43% hits. AID 540299; in the data active = inhibition above about 21%, passing the limit was not always enough
Target sequence (P9WNP5 whole entry, looked up): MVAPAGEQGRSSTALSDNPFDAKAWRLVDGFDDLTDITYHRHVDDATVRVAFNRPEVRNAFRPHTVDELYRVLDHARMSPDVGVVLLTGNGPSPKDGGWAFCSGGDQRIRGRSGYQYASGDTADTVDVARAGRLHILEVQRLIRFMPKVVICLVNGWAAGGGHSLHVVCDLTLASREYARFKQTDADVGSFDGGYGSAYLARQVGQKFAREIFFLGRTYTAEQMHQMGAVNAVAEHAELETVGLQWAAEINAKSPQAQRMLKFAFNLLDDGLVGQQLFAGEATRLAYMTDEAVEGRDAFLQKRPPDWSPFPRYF
PV pol inh – poliovirus RNA polymerase inhibition; P03300; poliovirus polymerase elongation, fluorescence polarization; active compounds read low; % elongation, % (compound at 16.7 µg/mL); 150,000 compounds, 0.66% hits; in the data active = % elongation below about 90%
AID504770 – E. coli YBA685 growth inhibition, screen for V. cholerae RctB inhibitors; 130,000 compounds, 0.27% hits; E. coli YBA685 rctB-dependent plasmid, OD600 growth, 3 h; active compounds read low; z-score (no concentration beside the values); AID 504770; in the data active = z-score below about -2, passing the limit was not always enough
MbtI inh – blocks the Mycobacterium tuberculosis siderophore enzyme MbtI; P9WFX0; purified MbtI enzyme, fluorescence intensity read-out; inhibition, % (test concentration not listed); 100,000 compounds, 0.89% hits; in the data active = inhibition mostly above about 56%, no sharp cut-off; inactive = mostly below about 77%
* = called active by the depositor; nt = no result given. Only some compounds are listed: those with a hit (about 1.5% of all), similar ones and a draw of the others.

SMILES	Mtb MenB inh	PV pol inh	AID504770	MbtI inh
CC1CC(=S)Nc2ccccc2S1 (stereo not given)	-24	102	-0.15	24
Cc1sc2nc[nH]c(=O)c2c1C	-9	94	-0.45	87*
Cc1ccc(-c2nc(CS(=O)CC(=O)Nc3c(C)cccc3C)c(C)o2)cc1 (stereo not given)	-25	101	-1.1	0
COC(=O)c1ccccc1NC(=O)Cn1nnc(-c2ccc(OC)cc2)n1	nt	100	nt	nt
Cc1cc(N)cc(C(=O)O)c1O	37*	99	1.2	10
O=S(=O)(c1ccc(Br)cc1)N1CCNCC1	6	104	0.5	nt
Cc1c(-c2nc(-c3ccccc3)no2)nnn1-c1ccc(F)c(Cl)c1	nt	81*	nt	nt
O=C(CC1Sc2ncnn2C1=O)Nc1ccccc1 (stereo not given)	-16	100	-0.4	100*
Cc1nc2ccccc2nc1C(=O)NCCN1CCN(c2ccccc2)CC1	19	100	1.6	4
O=C(NCc1ccccc1)c1cc[n+]([O-])cc1	3	102	-0.1	8
O=C(NCc1ccccc1)N1CCN(C(c2ccc(F)cc2)c2ccc(F)cc2)CC1	-12	103	-2.9*	-8
CCc1cc(Br)ccc1NC(C)=O	nt	nt	-2.7*	nt
COc1ccc(NC(=O)N(CCN(C)C)Cc2cc3cc(OC)ccc3[nH]c2=O)cc1	34*	103	0.05	80
O=C(CC1C(=O)Sc2[nH]c(=O)sc21)c1ccc(F)cc1 (stereo not given)	59*	55	-0.25	85*
CN(C)c1ccc(C(=C2C=CC(=[N+](C)C)C=C2)c2ccc(N(C)C)cc2)cc1	6	98	5.7	9
CC1COC2=C(N3CCN(C)CC3)C(F)=CC3C(=O)C(C(=O)O)=CN1C23 (stereo not given)	2	98	-6.4*	-102
COC(=O)CC1SC(=O)NC1=Nc1ccc(C)cc1 (stereo not given)	nt	nt	0.55	nt
Cc1ccc(S(=O)(=O)c2ccccc2)cc1S	-12	62*	0.55	nt
COc1ccc(N(CC(=O)N2CCN(c3cc(C)ccc3C)CC2)S(=O)(=O)c2c(C)noc2C)cc1	nt	110	nt	nt
O=C1C(Nc2ccccc2)=CC(=O)c2ncccc21	-7	82*	nt	3
S=C(Nc1ccc2nsnc2c1)N1CCCC1	-4	89*	0.1	-12
Oc1ccc(-c2nc3ccccc3s2)cc1	4	nt	-2.3*	103
O=C(Nc1ccc(Br)c(Cl)c1)c1ccc(C(=O)Nc2ccc(Br)c(Cl)c2)cc1	nt	106	nt	nt
O=c1/c(=C\c2ccncc2)sc2nc3ccccc3n12	-34	63*	-0.4	nt
c1ccc(-n2nnnc2SSc2nnnn2-c2ccccc2)cc1	-24	98	-0.7	59*
SMILES	Mtb MenB inh	PV pol inh	AID504770	MbtI inh
O=C(O)CCN1CCN(c2cccc(Cl)c2)CC1	-19	101	-0.9	-8
CCOc1ccc(-n2c(SCC(=O)Nc3ccccc3OC)nc3c(oc4ccccc43)c2=O)cc1	nt	102	nt	nt
Cn1cc(C(=O)N2CCCCC2)c(=O)c2cc(S(=O)(=O)N3CCCC3)ccc21	6	99	0.45	-4
Cc1cccc(OCCCC(=O)O)c1	nt	101	1.1	-1
COc1cc(CN2CCC3(CC2)Nc2ccccc2-n2cccc23)cc(OC)c1OC	-14	100	0.2	20
O=C(O)c1cccc(S(=O)(=O)N2CCCCC2)c1	-54	99	-0.6	-14
CC(C)c1ccc(-c2nnn(Cc3cc(=O)n4ccsc4n3)n2)cc1	-4	104	-2.2*	-51
CC12CN3CC(C)(C1O)C(O)C(C)(C3)C2O (stereo not given)	-11	86*	-0.3	-6
O=C(Oc1ccccc1C(=S)N1CCOCC1)c1ccccc1	-38	104	0.3	27
Cc1cc(C)nc(SCC(N)=O)n1	46*	101	-0.75	-11
CC(C)(C)c1nc(N2CCN(C(=O)c3ccco3)CC2)c2nnn(Cc3ccccc3Cl)c2n1	24*	103	0.85	23
Nc1c(C(=O)NC2CCCCC2)sc(=S)n1-c1ccccc1	9	97	0.35	56*
CN(C)/C=C1/C=C(c2ccccc2)OC1=S	-168	99	2.9	80*
O=c1c2ccccc2n2c(=S)[nH]nc2n1-c1ccccc1	-26	89*	-0.85	94*
COc1ccc(NC(=O)c2sc(=S)n3c2[nH]c(=O)c2ccccc23)cc1	-48	102	0.85	94*
Cc1ccc(C(=O)C2CCN(C(=O)Cc3ccccc3)CC2)cc1	-5	100	0.7	-4
CCOc1ccccc1NC(=O)c1c(NC(=O)C(C)Oc2cccc(Cl)c2)sc2c1CCCCC2 (stereo not given)	nt	98	nt	nt
CC(C)CCNC(=O)C1CCCN(S(=O)(=O)c2cccc3nsnc23)C1 (stereo not given)	-8	100	-0.6	-6
CCCCn1c(CNC(=O)c2ccc(OC)cc2)nnc1SCC(=O)Nc1ccccc1	nt	98	nt	nt
COc1ccc(S(=O)(=O)Nc2ccc(O)c(Sc3ncn[nH]3)c2)cc1	-8	101	-0.9	8
C=CCc1cccc(/C=N/n2c(-c3ccccc3C)n[nH]c2=S)c1O	-59	98	2.6	13
Cn1nnnc1SCC(=O)N1c2ccccc2Sc2ccccc21	-24	104	0.2	-9
O=C1NC(=O)N(CCc2ccc(F)cc2)C(=O)/C1=C\c1ccc(O)c(O)c1	-33	100	-0.45	51*
CN1C(=O)C(=Cc2cccs2)C(=O)N(C)C1=S	-9	103	-0.75	16
CSc1nc(NC(C)C)nc(N(C)C(N)=O)n1	21	102	1.1	16
SMILES	Mtb MenB inh	PV pol inh	AID504770	MbtI inh
COc1cc2cc3c4cc(OC)c(OC)cc4cc[n+]3c(C)c2cc1OC	3	88*	-0.35	55
CC1(C)CSC(=NCc2ccccc2)N1C(=O)Cn1[nH]c(=O)c2ccccc2c1=O	-42	95	0.3	-13
CCc1ccc(NC(=O)CSC2=Nc3ccccc3C3=NC(CCC(=O)NCc4ccccc4)C(=O)N23)cc1 (stereo not given)	nt	109	nt	nt
NC1CCc2cc(O)c(O)cc2C1 (stereo not given)	nt	98	nt	93*
O=C(Oc1cccc2cccnc12)c1cc(C(F)(F)F)cc(C(F)(F)F)c1	-15	150	-3.2*	-7
CCn1c(SCc2nnc(-c3ccccc3)o2)nnc1-c1ccccc1	-2	104	-0.05	4
Cc1sc(Nc2ccccc2)nc1-c1ccccc1	-7	101	0.5	-2
Cc1nc(CSc2nncs2)cs1	-40	83*	-0.3	80*
CCOC(=O)c1c(P(=O)(N2CCOCC2)N2CCOCC2)noc1N	41*	99	0.7	0
N#Cc1ccc(NC(=O)CC2(CC(=O)O)CCCCC2)cc1	-4	99	-0.5	8
Cc1sc(NC(=O)C2CCCCC2)c(C(N)=O)c1C	-24	100	-0.7	13
O=C(CN1C(=O)CCSc2ccc(S(=O)(=O)N3CCCC3)cc21)Nc1cccc(F)c1	nt	103	nt	nt
Cn1ncc(C(C#N)c2nc3ccccc3s2)c(Cl)c1=O (stereo not given)	-266	140	-0.75	57*
Cc1ccc2cc(C#N)c(N3CCCN(C(=O)C4CCCCC4)CC3)nc2c1	17	99	0	4
COc1cc(NC(=O)NCCc2c(C)nn(C)c2C)cc(OC)c1OC	nt	105	nt	nt
COC(=O)c1nc(S(C)(=O)=O)ncc1Cl	-7	96	-2.7*	12
N#CC1=C(SCc2ccccc2)SC(CO)NC1=O (stereo not given)	38*	100	0.5	11
CCC(C)Sc1n[nH]c(=S)s1 (stereo not given)	6	101	-0.45	99*
COC(=O)c1c(-c2cccs2)csc1NC(=O)c1ccc(Cl)cc1	nt	67*	nt	nt
O=c1[nH]c(=S)[nH]nc1-c1ccc(F)c(F)c1	-16	98	-0.75	101*
